# Vaccinia mCherry: qHTS for Stage-Specific Inhibitors of Vaccinia Orthopoxvirus: mCherry Reporter Primary qHTS; Potency, µM (top dose mostly 36.5 µM), without a hit: at the highest dose activity change, negative = inhibition, hits mostly inhibitors; 310,000 tested, 0.63% active; Vaccinia virus mCherry reporter infection, fluorescence; calls by dose curve; tested in A549 cells; note: potency is the fitted concentration of half-maximal effect; nearly all actives have a fitted effect of over 35% in size
# FMDV inh: High Throughput Screening for Foot and Mouth Disease Virus Antivirals. FMDV antiviral cell-based qHTS. Potency, µM (highest dose often 57.9 µM), for the others: at the top dose activity change, negative = inhibition, actives largely listed as inhibitors. 410,000 tested, 1.2% active. AID 1159524, 2015; calls by dose curve; tested in HEK293T cells; note: read-out not given here; potency is the fitted concentration of half-maximal effect; nearly all actives have a fitted effect of over 45% in size
# FBPA Giardia inh: qHTS Assay for Inhibitors of Fructose-1,6-bisphosphate Aldolase from Giardia Lamblia; AID 2451, 2010; purified Giardia FBPA; A8B2U2; 290,000 tested, 0.71% active; Potency, µM (doses to about 59.6 µM), for the others: top-dose activity, negative = inhibition, hits mostly inhibitors; note: potency is the fitted concentration of half-maximal effect; nearly all actives have a fitted effect of over 55% in size
# Target sequence (A8B2U2 whole entry, looked up): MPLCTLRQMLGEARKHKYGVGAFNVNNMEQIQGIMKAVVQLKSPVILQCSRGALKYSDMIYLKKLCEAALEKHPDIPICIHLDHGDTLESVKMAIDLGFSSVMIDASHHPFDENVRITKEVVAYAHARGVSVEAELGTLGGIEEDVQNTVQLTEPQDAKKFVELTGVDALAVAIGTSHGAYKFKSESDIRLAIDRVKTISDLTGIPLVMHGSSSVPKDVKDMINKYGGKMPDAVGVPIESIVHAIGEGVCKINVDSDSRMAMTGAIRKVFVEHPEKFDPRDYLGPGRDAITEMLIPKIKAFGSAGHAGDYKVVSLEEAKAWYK
#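 40 nM FBPA preincubated 10 min at RT with compound (up to 57.5 uM final), then substrate plus GAPDH/TPI/NAD/arsenate coupling and diaphorase/resazurin added. Fluorescence read after 20 min at RT, 525/598 nm.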
# Vaccinia Venus: qHTS for Stage-Specific Inhibitors of Vaccinia Orthopoxvirus: Venus Reporter Primary qHTS; Potency, µM (series often up to 36.5 µM), for the others: at the highest dose activity change, negative = inhibition, usual class: inhibitors; Vaccinia virus Venus reporter expression, fluorescence; 330,000 tested, 0.46% active; calls by dose curve; tested in A549 cells; note: potency is the fitted concentration of half-maximal effect; nearly all actives have a fitted effect of over 30% in size
# HCMV inh: qHTS Assay for inhibitors of the human cytomegalovirus (HCMV) | HFF cells, HCMV-luciferase reporter, 72 h; hits give low values | AID 1259415, 2018 | 410,000 tested, 4.5% active | activity change, negative = inhibition, % at 57.5 µM; in the data active = activity change below about -60%; inconclusive = no clear call, values can overlap the other calls; inactive = above about -39%
#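 After 16 h attachment at 37C, HFF cells received test compound and HCMV-luciferase (1 PFU/cell); reporter luminescence read 72 h later, data normalized against buffer-only and known inhibitor Salinomycin.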
# HCV inh: qHTS Assay for Inhibitors of Hepatitis C Virus (HCV). Huh7.5.1 HCVcc-Cre infection, luciferase reporter, 44 h. Potency, µM (doses to about 41.8 µM), without a hit: at the highest dose activity change, negative = inhibition, most hits filed as inhibitors. 340,000 tested, 3.4% active. AID 651820, 2012; note: potency is the fitted concentration of half-maximal effect
#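 Infectious HCVcc-Cre (~0.5 moi) was added to cells just after compound, with cells seeded 4 h earlier at 1,000 per well. Luciferase activity after 44 h culture reported infection; substrate was incubated 15 min at room temperature before reading.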
# * = called active by the depositor; i = inactive; u = inconclusive; x = no result shown; [ ] = dose if it differs, or a comment. This is a sample that favours compounds with a hit; in the whole collection about 7.5% have one here. Unless noted, calls come from the whole dose curve; as a rule, active = well fitted curve in the direction sought with a large enough effect; inconclusive = small, poorly fitted or top-dose-only effect, or another doubt; inactive = no such curve, though single readings can be large; an effect the other way counts as inactive or inconclusive. % is set by controls: 0 for no effect and ±100 for the full control effect.
SMILES,Vaccinia mCherry,FMDV inh,FBPA Giardia inh,Vaccinia Venus,HCMV inh,HCV inh
Cc1cccc(C2CC3(CC(C)(C)NC(=S)N3)Oc3cc(O)ccc32)c1 (stereo not given),u,-12%,-2%,-27%,14,10µM*
Cc1ccc(C(=O)Nc2ccc3c(c2)CCC3)cc1S(=O)(=O)N1CCOCC1,i,23%,-5%,-21%,-62*,u
O=C(CCN1CCOCC1)Nc1c(-c2ccccc2)c2cc(Br)ccc2[nH]c1=O,-6%,7%,1%,-23%,23,5%
COc1cc(OC)cc(C(=O)Nc2ccc3nc4n(c(=O)c3c2)CCCC4)c1,x,34%,7%,x,u,u
CCOc1ccc(/C=C/C(=O)Nc2cccc(C(C)=O)c2)cc1,-24%,-23%,-7%,-21%,39,13µM*
Cc1oc(-c2ccccc2Cl)nc1CSCC(=O)N1CCCC1,x,24%,-4%,x,-78*,u
CC(C)Nc1ncnc2c1ncn2[C@H]1CN(Cc2ccc(Cl)cc2)C[C@@H](CO)O1,i,9%,x,-17%,21,x
O=C(Nc1ccc(C(F)(F)F)cc1)c1ccccc1,9%,52%,x,-16%,-6,-2%
O=C(CN1C(=O)S/C(=C\c2ccccc2)C1=O)NC1CCS(=O)(=O)C1 (stereo not given),-21%,8%,x,-10%,-36,-8%
O=C1CS(=O)(=O)C2(C(=O)N(Cc3ccc(F)cc3)c3ccccc32)N1c1cccc(C(F)(F)F)c1 (stereo not given),-8%,-1%,x,-8%,-77*,x
S=C(NCc1cccs1)Nc1ccccc1Cl,-26%,38%,-3%,-18%,-33,12%
CC(=O)Nc1ccc(NC(=O)CC(C)n2ccc(C)n2)cc1 (stereo not given),-9%,-13%,x,-10%,-11,x
COC(=O)C(CC(C)C)N(Cc1ccc(Br)cc1)S(=O)(=O)CCl (stereo not given),x,x,x,x,-1,x
C[C@@H]1CCCCO[C@H](CN(C)Cc2ccc3c(c2)OCO3)[C@@H](C)CN([C@H](C)CO)C(=O)c2cc(NC(=O)c3ccccc3)ccc2O1,u,-25%,x,u,-4,x
CCCCn1c(N)c(N(C)C(=O)c2ccccc2Oc2ccccc2)c(=O)[nH]c1=O,x,26%,x,x,-33,4%
COc1cc(C)cc2oc(=O)c(CC(=O)N3CCN(C(=O)C4COc5ccccc5O4)CC3)c(C)c12 (stereo not given),x,-20%,5%,x,-39,10µM*
O=C(CSc1nc2ncc(Br)cc2[nH]1)c1cccc([N+](=O)[O-])c1,-13%,8%,-24%,-8%,-2,-26%
CCOC(=O)c1cnc(N)nc1-c1ccccc1,-23%,-25%,x,-12%,-10,18%
COc1cccc(OCCNc2cc(N3CCOCC3)ccc2[N+](=O)[O-])c1,-24%,-1%,-11%,u,31,14µM*
CN(CC(=O)Nc1ccc(S(=O)(=O)N2CCCC2)cc1)Cc1ccc(Cl)cc1,-32%,-11%,-6%,-21%,-36,u
O=C(COC(=O)Cc1ccc(Br)cc1)NC1CCCC1,i,-9%,x,-14%,-3,9%
O=C(COc1ccccc1)NCc1ccccc1,-15%,x,1%,-8%,u,15%
CCNc1ncc2nc(-c3ccc(F)cc3)c(=O)n(CCOC)c2n1,x,-8%,1%,x,x,x
COC(=O)NC(=C(Cl)Cl)S(=O)(=O)c1ccccc1,x,28µM*,1%,u,-31,11µM*
COc1ccc(Cn2cccc(NC(=O)Nc3ccc(F)cc3)c2=O)cc1,x,-30%,u,x,u,u
SMILES,Vaccinia mCherry,FMDV inh,FBPA Giardia inh,Vaccinia Venus,HCMV inh,HCV inh
COc1cc(/C=C/c2ccc(O)cc2)cc(OC)c1,27%,28%,-7%,9%,13,13µM*
Nc1ccc(/C=C/c2ccnc3ccccc23)cc1,-20%,x,x,-14%,x,x
CCCSc1nc(-n2ncc(C#N)c2N)c2c3c(sc2n1)CCC(C)C3 (stereo not given),x,-19%,-5%,x,-7,14µM*
Oc1ccc(/C=N/N2CCCCC2)c(O)c1O,-6%,4%,2.8µM*,2%,-3,9%
Cc1nc(C)n(CC(=O)N2CCOc3ccc(CN4CCN(C)C[C@@H]4c4ccccc4)cc3C2)n1,-4%,-15%,x,-10%,x,x
CN1CCN(S(=O)(=O)c2ccc(NC(=O)c3ccc([N+](=O)[O-])cc3)cc2)CC1,u,14%,x,-10%,-62*,7%
O=C(CN(Cc1ccccc1Cl)S(=O)(=O)c1ccc(Cl)cc1)N/N=C/c1ccc(C(=O)O)cc1,x,-23%,x,x,-20,1%
COc1ccccc1NC(=O)N[C@H]1CC[C@@]23CCCN2C(=O)CCC[C@H]3C1Cc1ccccc1 (stereo not given in full),x,x,x,x,-14,x
CCN(CC)CCNC(=O)c1ccc(N2CCCCC2)c(NS(=O)(=O)c2ccc(C)cc2)c1,u,0%,-16%,u,u,11µM*
Cc1ccccc1NS(=O)(=O)c1ccc(C(=O)N2CCN(c3ccccn3)CC2)cc1,i,-20%,2%,-16%,-31,u
O=c1cc(-c2ccccc2)cc(-c2ccccc2)n1O,14µM*,-4%,x,u,-16,u
O=C(CCc1nnc2n(Cc3ccccc3Cl)c(=O)c3ccccc3n12)Nc1ccc(F)cc1,10µM*,-17%,x,10µM*,-11,x
C=CCN(c1ccccc1)S(=O)(=O)c1cccc(C(=O)N2CC(C)CC(C)C2)c1 (stereo not given),-26%,-14%,x,-24%,-85*,7.1µM*
CC(=O)c1ccc(N2CCN(CC(O)COC(c3ccccc3)c3ccccc3)CC2)cc1 (stereo not given),-11%,-19%,u,-21%,12,4µM*
CCOc1ccccc1OCCCC(=O)N(C)CC(=O)Nc1cc(C)ccc1C,-28%,-3%,0%,-19%,-70*,-10%
Cc1ccccc1-c1nnc2s/c(=C\c3ccc(N(C)C)cc3)c(=O)n12,x,x,4%,x,x,x
COc1cc(/C=N/N2CCOCC2)ccc1OCc1ccccc1,-20%,0%,0%,-23%,-105*,-19%
Cn1nnc(NC(=O)c2ccc3ccccc3c2)n1,x,35%,1%,-20%,34,-22%
CC(C)CN(C(=O)COC(=O)C12CC3CC(CC(C3)C1)C2)c1c(N)n(Cc2ccccc2)c(=O)[nH]c1=O,-1%,-18%,x,-19%,-84*,16µM*
CC(C)C[C@H]1CNC(=S)N1C[C@H]1CCCN1C[C@H](Cc1ccc(O)cc1)N1C[C@H](Cc2ccc(O)cc2)N(CC2CCCCCC2)C1=S,u,-8%,x,u,-83*,x
COc1ccc2cc(-c3cc(C(=O)O)c4ccccc4n3)ccc2c1,10µM*,10µM*,16%,4%,-61*,18%
CCOC(=O)c1cccc(NC(=O)CSc2nc3cccnc3n2C)c1,u,18µM*,5%,u,u,u
CCOc1cc(C(=O)Nc2cnccn2)cc(OCC)c1OCC,-11%,-20%,-4%,-23%,68,u

# Source: PubChem BioAssay
